Rows were chosen to be rich in hits. Some 4% of all compounds tested hit in one or more screens of this group.
Gli-Sufu block = antagonists of Gli-Sufu signaling. Sufu-KO-LIGHT fibroblasts, Gli luciferase reporter luminescence. inhibition, % at 5 µM. 340,000 tested, 0.74% active;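 active = inhibition above about 55%, limit read from the data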;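 also: 0% = DMSO-treated cells and 100% = wells with medium but no cells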
Mdm2 MdmX PPI = human Mdm2/MdmX binding inhibition; O15151+Q00987; SaOS-2 split-luciferase Mdm2/MdmX complementation, luminescence; inhibition, % at 8 µM; 330,000 tested, 3% active;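 active = inhibition of at least 50% at 8 µM in the primary screen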
Target sequence (O15151 whole entry, looked up): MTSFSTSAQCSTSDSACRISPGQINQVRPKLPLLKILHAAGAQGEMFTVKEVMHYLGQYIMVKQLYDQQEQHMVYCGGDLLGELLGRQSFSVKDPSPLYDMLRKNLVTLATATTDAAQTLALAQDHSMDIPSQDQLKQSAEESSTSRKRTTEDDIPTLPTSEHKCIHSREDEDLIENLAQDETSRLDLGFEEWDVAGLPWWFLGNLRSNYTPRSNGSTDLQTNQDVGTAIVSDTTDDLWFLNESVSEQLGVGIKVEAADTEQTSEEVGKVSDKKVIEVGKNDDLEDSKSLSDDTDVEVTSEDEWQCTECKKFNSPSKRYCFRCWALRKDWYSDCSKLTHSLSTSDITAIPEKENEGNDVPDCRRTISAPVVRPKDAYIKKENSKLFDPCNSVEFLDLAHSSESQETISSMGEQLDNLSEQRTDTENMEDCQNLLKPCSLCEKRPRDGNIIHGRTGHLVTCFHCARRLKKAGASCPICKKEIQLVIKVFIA
Target sequence (Q00987 whole entry, looked up): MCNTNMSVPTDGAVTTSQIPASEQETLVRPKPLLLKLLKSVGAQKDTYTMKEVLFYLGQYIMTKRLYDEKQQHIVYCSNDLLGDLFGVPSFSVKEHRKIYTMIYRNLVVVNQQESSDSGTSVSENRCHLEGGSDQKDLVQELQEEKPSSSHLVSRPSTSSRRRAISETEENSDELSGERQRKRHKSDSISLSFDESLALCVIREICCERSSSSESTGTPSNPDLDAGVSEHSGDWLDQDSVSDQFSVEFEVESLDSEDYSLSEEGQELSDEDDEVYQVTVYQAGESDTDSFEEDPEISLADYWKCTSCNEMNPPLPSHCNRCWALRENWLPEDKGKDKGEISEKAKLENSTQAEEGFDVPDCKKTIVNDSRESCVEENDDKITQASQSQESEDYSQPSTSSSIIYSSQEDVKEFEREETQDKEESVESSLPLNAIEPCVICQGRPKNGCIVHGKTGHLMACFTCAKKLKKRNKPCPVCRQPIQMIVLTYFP
CSC inhib = cancer stem cell inhibition. 300,000 tested, 1.1% active. inhibition, % at 7.5 µM. cancer stem cell-like cells viability, luminescence; in the data active = inhibition above about 75%; tested in HMLE shEcad cells
Beta apoptosis = beta cell apoptosis inhibition; 300,000 tested, 0.8% active; AID 435005; INS-1E cytokine-induced death, ATP luminescence, 48 h; percent of positive-control rescue, neutral wells zero; protection from apoptosis, % (concentration not given with the values);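 active = Every replicate reaches about 75%, or at least half do and their mean reaches it too, limit read from the data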;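 also: 0% = cytokine-treated negative control wells and 100% = positive control rescue; higher means more ATP so stronger rescue from cytokine killing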
Shn3 3UTR inh = reduces Shn3 3'UTR luciferase signal in osteoblasts | AID 588674 | inhibition, % at 12.5 µM | 360,000 tested, 0.52% active | Clone20 osteoblast Shn3 3'UTR firefly luciferase, 24 h;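 active = mean inhibition of at least 75% with every replicate also reaching 75%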;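 also: 0% = median of neutral control wells and 100% = pilot-screen positive control compound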
PAX8 reporter = inhibitors of PAX8 transcriptional activity in RMG-I cells | RMG-I TPO-luciferase reporter, SteadyGlo, 24 h | inhibition, % at 12.6 µM | 360,000 tested, 1.2% active | AID 652154;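 active = mean replicate inhibition at least 60% with every replicate also reaching 60%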;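 also: luciferase light reporting Pax8 driven TPO promoter activity; plate controls were median of neutral control wells for no effect and mitoxantrone controls for full effect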
Mdm2-MdmX conf = human Mdm2/MdmX binding inhibition, confirmed; shares compounds with Mdm2 MdmX PPI; luminescent assay; inhibition, % at 8 µM; 10,000 tested, 55% active; in the data active = inhibition above about 40%
Full FLuc ctr = counter-screen for Mdm2/MdmX inhibitors: full-length luciferase; SaOS-2 full-length luciferase counterscreen, luminescence; shares compounds with Mdm2 MdmX PPI; inhibition, % at 8 µM; 6,200 tested, 77% active;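 active = mean inhibition at 8 µM reaching about 37%, which flags the compound as non-specific, limit read from the data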;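 also: p53-null SaOS-2 cells with luciferase driven by a doxycycline-inducible promoter; compound on cells about two nights before reading with doxycycline added after day one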
Starred values were filed as active, the others as inactive; · = no result given.

SMILES | Gli-Sufu block | Mdm2 MdmX PPI | CSC inhib | Beta apoptosis | Shn3 3UTR inh | PAX8 reporter | Mdm2-MdmX conf | Full FLuc ctr
CN1CCN(c2cc(N3CCN(C(=O)c4ccco4)CC3)c3c4c(onc24)-c2ccccc2C3=O)CC1 | 19 | 100* | 14 | 6 | 0 | · | 74* | 24
c1ccc(CNc2ncnc3ccccc23)cc1 | 40 | 37 | 0 | 39 | 84 | -26 | · | ·
O=C(OCCN1C(=O)c2cccc3c(N4CCOCC4)ccc(c23)C1=O)c1ccc(Cl)cc1 | -8 | 73* | 7 | 4 | 0 | 61* | 53* | 69*
CCO[C@H]1OC(C(=O)N2CCCC2)=C[C@@H](c2ccc(C(F)(F)F)cc2)[C@@H]1CCCO | · | · | · | · | · | -10 | · | ·
CN1C(C(=O)Nc2ccc(OC(F)(F)F)cc2)=CC(c2cccs2)=NS1(=O)=O | 4 | 58* | -4 | -2 | 7 | 12 | 33 | 48*
Cc1cc(/C=N/NC(=O)c2cccc([N+](=O)[O-])c2)c(C)n1-c1ccc(Cl)cc1Cl | -19 | 50* | 10 | 1 | 25 | · | 35 | ·
COc1ccccc1/C=C/C(=O)c1ccc(NC(C)=O)cc1 | -20 | 63* | 60 | -4 | -71 | 4 | 52* | 59*
COc1ccc2oc(-c3ccc(NC(=O)c4ccc(N5CCOCC5)c([N+](=O)[O-])c4)cc3)nc2c1 | -7 | 56* | 9 | 14 | 8 | · | 28 | ·
Cc1cc(-c2ccc(C)c(S(=O)(=O)NCCCN3CCN(c4ccccc4)CC3)c2)on1 | 47 | 7 | -10 | 20 | 68 | 40 | · | ·
Cc1ccc(S(=O)(=O)N[C@H]2CC[C@@H](CCn3cc(-c4cccc(F)c4)nn3)O[C@@H]2CO)cc1 | · | · | · | · | · | 31 | · | ·
Cc1nn(-c2ccccc2)c(N2CCCC2)c1/C=N/NC(=O)c1cc(-c2cccnc2)nc2ccccc12 | 13 | 56* | 15 | 1 | 13 | 32 | 22 | ·
O=S(=O)(Nc1ccccc1)c1ccc(-c2cnc(C3CC3)o2)cc1 | 5 | 49 | 55 | 3 | 10 | 36 | · | ·
O=C(CCCOc1ccc(Cl)cc1Cl)N/N=C/c1ccccc1O | 2 | 76* | 168* | -4 | 82 | 21 | 82* | 22
COC(=O)c1ccc(Nc2cc(C)nc3ccc(C)cc23)cc1 | 9 | 100* | 30 | 32 | 7 | 24 | 66* | 52*
CCCC#Cc1ccc2c(c1)O[C@H](CN(C)C)[C@@H](C)CN([C@H](C)CO)S2(=O)=O | · | · | · | · | · | -13 | · | ·
O=C(Nc1nc(-c2ccccn2)cs1)c1ccccc1-n1cnnn1 | 36 | 72* | 34 | 78* | 95* | 59 | 75* | 30
COc1cccc(F)c1C(C[N+](=O)[O-])c1c(N)n(C)c(=O)n(C)c1=O (stereo unspecified) | -31 | 95* | 71 | 97* | -110 | 100* | 45* | 36*
COc1ccc2c(c1)c(C(C)=O)c(C)n2-c1ccc(C(C)=O)cc1 | -4 | 61* | · | · | 22 | -128 | 61* | 40*
COc1ccc(NC(=O)c2cc(-c3ccccc3O)n[nH]2)cc1Cl | -5 | -15 | -3 | 1 | 1 | 4 | · | ·
CC(=O)Nc1ccc2c(c1)C(=O)N(C)[C@H]1CC[C@H](CC(=O)Nc3ccc(C)cc3)O[C@@H]1CO2 | · | · | · | · | · | 3 | · | ·
Oc1ccc(N=Nc2ccc3c(c2)OCCO3)c2cccnc12 | · | 77* | · | · | 93* | 59 | 89* | 53*
Cc1ccc(-n2nc3c(=O)n(CC(=O)NC(C)CCc4ccccc4)nc(C)c3c2C)cc1 (stereo unspecified) | 14 | 50* | 2 | 9 | 48 | · | 9 | ·
CCNC(=O)C[C@@H]1CC[C@@H](NS(=O)(=O)c2ccc(C)cc2)[C@@H](CO)O1 | · | · | · | · | · | -5 | · | ·
Cc1ccc(Cn2ccc(NC(=O)c3cc(-c4cccc(Cl)c4)on3)n2)cc1 | 24 | 55* | 2 | 11 | 19 | · | 17 | ·
CCC1(c2ccccc2)CN(C)C1=O (stereo unspecified) | · | · | · | · | 7 | 0 | · | ·
SMILES | Gli-Sufu block | Mdm2 MdmX PPI | CSC inhib | Beta apoptosis | Shn3 3UTR inh | PAX8 reporter | Mdm2-MdmX conf | Full FLuc ctr
C/C=C/c1cnc2c(c1)C(=O)N([C@@H](C)CO)C[C@H](C)[C@@H](CN(C)C(=O)Nc1ccc(F)cc1)O2 | · | · | · | · | · | -25 | · | ·
COc1cc(CNC2CCCc3ccccc32)cc(OC)c1OC (stereo unspecified) | 8 | -20 | -15 | -2 | 4 | 21 | · | ·
Cc1noc(C)c1NC(=O)Nc1ccc2c(c1)C(=O)N([C@H](C)CO)C[C@@H](C)[C@H](CN(C)S(=O)(=O)c1ccccc1)OCCCC[C@H](C)O2 | · | · | · | · | · | -13 | · | ·
C[C@@H]1CCCCO[C@@H](CN(C)C(=O)CCC(F)(F)F)[C@H](C)CN([C@@H](C)CO)C(=O)c2cc(NC(=O)CCC(F)(F)F)ccc2O1 | · | · | · | · | · | 18 | · | ·
COc1ccccc1CNc1nc(NCc2cccs2)nc2ccsc12 | · | · | · | · | 42 | 22 | · | ·
C[C@@H]1CN([C@@H](C)CO)C(=O)c2cc(N(C)C)ccc2O[C@H]1CN(C)Cc1ccncc1 | · | · | · | · | · | -20 | · | ·
Cn1c(=O)c2c(SCC(=O)Nc3ccccc3F)nc(-c3ccccc3F)nc2n(C)c1=O | 7 | 71* | 37 | 14 | -8 | 16 | 40 | 61*
CCOc1ccccc1CNC(=O)c1cc2oc3ccccc3c2n1CC | 13 | 93* | 49 | 6 | 25 | 23 | 89* | 26
